Where “and” joins values, the source holds several entries; their conditions need not be identical. Equal values may be shown once. Out of some 5,500 compounds screened, about 2,000 (36%) were called active. About 18% were inconclusive and are not listed. Cut-off read from the data, not from the text of the source: active = normalized growth mostly below about 0.91 (no sharp cut-off); inconclusive = no clear call, values can overlap the other calls; inactive = mostly above about 0.92. This is one part of the list. Where a SMILES comes first, the peptide text is derived from it.
Experiment: chemical genetic growth profiling, strain panel (AID 1159580);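 note: tested at 20 µM; growth read once vehicle control cultures reached saturation at 30 °C; 1 = growth at the plate median or of vehicle wells; lower values mean less growth of the strain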
Conditions: S. cerevisiae deletion strains, growth OD

Measured: normalized growth

CC(=O)N[C@@H](CC(=O)O)C(=O)N[C@@H](CCC(=O)O)C(=O)O (Ac-Asp-Glu-OH)
inactive: locus YAL013W, strain DEP1, stronger effect = lower value 0.996 | locus YAL021C, strain ccr4, stronger effect = lower value 1 | locus YAL026C, strain drs2, stronger effect = lower value 1.01 | locus YAL030W, strain snc1, stronger effect = lower value 1.01 | locus YBL061C, strain skt5, stronger effect = lower value 1 | locus YBR009C, strain hhf1, stronger effect = lower value 0.969 | locus YBR021W, strain FUR4, stronger effect = lower value 1.02 | locus YBR023C, strain chs3, stronger effect = lower value 1.01 | locus YBR171W, strain sec66, stronger effect = lower value 1 | locus YBR229C, strain ROT2, stronger effect = lower value 1.01 | locus YBR231C, strain swc5, stronger effect = lower value 0.997 | locus YBR279W, strain paf1, stronger effect = lower value 1 | locus YCL011C, strain gbp2, stronger effect = lower value 1 | locus YCL016C, strain dcc1, stronger effect = lower value 0.998 | locus YCL029C, strain bik1, stronger effect = lower value 0.989 | locus YCL061C, strain MRC1, stronger effect = lower value 1 | locus YCL069W, strain vba3, stronger effect = lower value 1 | locus YCR088W, strain abp1, stronger effect = lower value 1 | locus YDL005C, strain med2, stronger effect = lower value 1 | locus YDL035C, strain GPR1, stronger effect = lower value 1.01 | locus YDL040C, strain nat1, stronger effect = lower value 0.998 | locus YDL074C, strain BRE1, stronger effect = lower value 1.03 | locus YDL101C, strain DUN1, stronger effect = lower value 1.03 | locus YDL134C, strain PPH21, stronger effect = lower value 1.02 | locus YDL185W, strain tfp1, stronger effect = lower value 1 | locus YDL192W, strain arf1, stronger effect = lower value 0.996 | locus YDR001C, strain nth1, stronger effect = lower value 1 | locus YDR069C, strain doa4, stronger effect = lower value 1 | locus YDR101C, strain arx1, stronger effect = lower value 0.98 | locus YDR137W, strain rgp1, stronger effect = lower value 1.03 | locus YDR150W, strain NUM1, stronger effect = lower value 1.02 | locus YDR159W, strain sac3, stronger effect = lower value 0.983 | locus YDR162C, strain NBP2, stronger effect = lower value 1.02 | locus YDR195W, strain ref2 0.985 | locus YDR297W, strain sur2, stronger effect = lower value 0.996 | locus YDR318W, strain mcm21, stronger effect = lower value 0.981 | locus YDR334W, strain swr1, stronger effect = lower value 1.01 | locus YDR335W, strain msn5, stronger effect = lower value 1 | locus YDR388W, stronger effect = lower value 0.989 | locus YDR392W, strain spt3, stronger effect = lower value 0.898 | locus YDR502C, strain sam2, stronger effect = lower value 0.989 | locus YEL003W, strain gim4, stronger effect = lower value 1 | locus YEL037C, strain rad23, stronger effect = lower value 1.01 | locus YEL061C, strain CIN8 (second series), stronger effect = lower value 1 | locus YEL061C, strain CIN8, stronger effect = lower value 1.01 | locus YER015W, strain faa2, stronger effect = lower value 1 | locus YER016W, strain bim1, stronger effect = lower value 1 | locus YER110C, stronger effect = lower value 0.987 | locus YER111C, strain swi4, stronger effect = lower value 0.993 | locus YER155C, strain BEM2 (second series), stronger effect = lower value 1.01 | locus YER155C, strain BEM2, stronger effect = lower value 1.01 | locus YER167W, strain BCK2, stronger effect = lower value 1 | locus YFR010W, strain ubp6, stronger effect = lower value 1.01 | locus YGL078C, strain dbp3, stronger effect = lower value 0.993 | locus YGL086W, strain mad1, stronger effect = lower value 0.994 | locus YGL167C, strain pmr1, stronger effect = lower value 0.995 | locus YGL173C, strain kem1, stronger effect = lower value 1.01 | locus YGL227W, strain vid30, stronger effect = lower value 1 | locus YGL240W, strain doc1, stronger effect = lower value 0.987 | locus YGL248W, strain PDE1, stronger effect = lower value 1.02 | locus YGL253W, strain hxk2, stronger effect = lower value 1.02 | locus YGR078C, strain PAC10, stronger effect = lower value 1.01 | locus YGR135W, strain pre9, stronger effect = lower value 0.995 | locus YGR229C, strain SMI1, stronger effect = lower value 1.01 | locus YGR252W, strain gcn5, stronger effect = lower value 0.97 | locus YHR013C, strain ard1, stronger effect = lower value 0.977 | locus YHR027C, strain rpn1, stronger effect = lower value 1.01 | locus YHR030C, strain SLT2, stronger effect = lower value 1.01 and 0.999 | locus YHR079C, strain IRE1 (second series), stronger effect = lower value 0.992 | locus YHR079C, strain IRE1, stronger effect = lower value 0.99 | locus YHR094C, strain hxt1, stronger effect = lower value 0.985 | locus YHR129C, strain ARP1, stronger effect = lower value 1.01 | locus YHR142W, strain chs7, stronger effect = lower value 1.04 | locus YHR200W, strain rpn10, stronger effect = lower value 0.998 | locus YIL066C, strain RNR3, stronger effect = lower value 1.01 | locus YIL073C, strain SPO22, stronger effect = lower value 1 | locus YIL125W, strain kgd1, stronger effect = lower value 0.982 | locus YIR030C, strain dcg1, stronger effect = lower value 0.992 | locus YJL092W, strain hpr5, stronger effect = lower value 1.01 | locus YJL095W, strain BCK1 (second series), stronger effect = lower value 1 | locus YJL095W, strain BCK1, stronger effect = lower value 1.02 and 0.976 | locus YJL115W, strain asf1, stronger effect = lower value 0.999 | locus YJL129C, strain trk1, stronger effect = lower value 1.01 | locus YJL134W, strain LCB3, stronger effect = lower value 1.01 | locus YJL154C, strain vps35, stronger effect = lower value 1 | locus YJL164C, strain tpk1, stronger effect = lower value 1 | locus YJL166W, strain qcr8, stronger effect = lower value 1.01 | locus YJL168C, strain set2, stronger effect = lower value 0.99 | locus YJL187C, strain SWE1 (second series), stronger effect = lower value 1.01 | locus YJL187C, strain SWE1, stronger effect = lower value 1 | locus YJR043C, strain POL32, stronger effect = lower value 1.01 | locus YJR066W, strain TOR1, stronger effect = lower value 0.904

Source: PubChem BioAssay AID1159580 (chemical genetic matrix, 2015)
